42 compounds from PubChem BioAssay AID2546 (National Center for Advancing Translational Sciences (NCATS), 2010) can be followed below.

The campaign covered roughly 310,000 compounds. About 11,000 (3.5%) were called active. Another 8% or so got no clear call; they are omitted. Shown is part of a subset that was picked to be rich in actives. Values without a mark were called inactive. Calls follow the shape of the dose curve; as a rule, active = well fitted inhibition curve with a large enough effect; inconclusive = small, poorly fitted or top-dose-only effect, or effect the other way; inactive = flat fitted curve, though single readings scatter.
% is scaled to controls: 0 for no effect and ±100 for the full control effect; potency is read from the fitted curve at half-maximal effect.

The nature of this assay: VP16 counterscreen qHTS for inhibitors of ROR gamma transcriptional activity.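 Also: Gal4-VP16 expression switched on by copper sulfate through the metallothionein promoter; nearly all actives have a fitted effect of over 50% in size.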 The following applies: Drosophila S2 Gal4-VP16 UAS-luciferase, luminescence, 20 h; series mostly up to 53.6 µM; activity, negative = inhibition: at the top concentration. The source says: NIH Molecular Libraries Probe Production Network [MLPCN]
NIH Chemical Genomics Center [NCGC]
Assay Provider: Dan Littman, New York University
The retinoic acid-related orphan receptor (ROR) gamma is a transcription factor that has a central role in the differentiation of Th17 cells, a subset of T helper cells that secrete the inflammatory cytokines IL-17, IL-17F, and IL-22. Th17 cells have been implicated in graft versus host disease, autoimmune disease and asthma. ROR gamma is induced in naive T helper cells in the presence of TGF-beta combined with IL-6, IL-21, or IL-23, and thereafter directs the expression of the Th17 lineage cytokines. To identify nonspecific inhibitors, a Drosophila Schneider cell line was stably transfected with two vectors: a gene expressing a fusion of the Gal4 DNA binding domain and VP16 transactivation domain under the control of the metallothionine promoter and a Photinus luciferase reporter regulated by the Gal4 binding site enhancer, UAS. […] Small molecule inhibitors that inhibit components common to the RORgt and VP16 assays, such as the Gal4 DNA binding domain or the UAS luciferase reporter, will be active in both assays and thus scored as nonspecific.
For screening, 600 cells in 4 uL/well were dispensed into white solid 1536-well plates (Grenier) using a solenoid-based dispenser. Following transfer of 23 nL compound or DMSO vehicle by a pin tool, the plates were incubated 1 hr at ambient temperature, and 1 uL/well copper sulfate (700 uM final concentration) was added. The plates were centrifuged 15 s at 1000 RPM and incubated 20 hr at ambient temperature. After addition of 1.5 uL Photinus luciferase detection reagent, the plates were incubated 10 min at ambient temperature and then read by a ViewLux (Perkin Elmer) to detect luminescence.
For the compound `CCCCn1c(=O)c(C(=O)Nc2ccccc2Cl)c(O)c2ccccc21`, the “activity, negative = inhibition” value was 26.2%.

For `C=CCSSCC=C`, the “activity, negative = inhibition” value is -13.7%.

Consider `N[C@H](C(=O)O)c1cc(=O)[nH]o1`, for which the “activity, negative = inhibition” value was -10.3%. On the same count and under the same terms, next, `COC1CC(OC2CC[C@@]3(C=O)C4CC[C@]5(C)C(C6=CC(=O)OC6)CC[C@@]5(O)C4CC[C@]3(O)C2)OC(C)C1O` (some centres not stated): 16.8%; `CCCCC/C=C\C/C=C\C/C=C\C=C\[C@H](CCCC(=O)O)OO`: -1.54%. As for `CC(C)(c1ccccc1)c1ccc(O)cc1`, the “activity, negative = inhibition” value is 7.15%. Consider `O=C(Nc1cccc(F)c1)N1CC[C@@]2(CCCN(C(=O)Oc3ccccc3)C2)C1`, for which the “activity, negative = inhibition” value is -13.3%. The same measure, in the same setting: next, `CCCCCCCCc1[se]c2ccccc2c1Br`: -0.332%. Same read-out and setting: the result for `CCCCCCCCCCCCCC(=O)O[C@@H]1[C@@H](C)[C@@]2(O)[C@@H](C=C(CO)C[C@]3(O)C(=O)C(C)=C[C@@H]23)[C@@H]2C(C)(C)[C@]12OC(C)=O` reads -3.2%. As to `Fc1ccc(C(OCCN2CCN(C/C=C\c3ccccc3)CC2)c2ccc(F)cc2)cc1`, the Potency was 15.8 µM (active). Same read-out and setting: the result for `CCCCC/C=C\C/C=C\C/C=C\C/C=C\CCCCCC(=O)NCCO` reads “inactive”. On to `CCN1C[C@@]2(COC)CC[C@H](OC)[C@]34[C@@H]1[C@]1(OCO[C@@]15C[C@@H](OC)C1C[C@H]3[C@H]5[C@@H]1OC)[C@H](O)[C@@H]24`, for which the “activity, negative = inhibition” value is 2.2% [at 17 µM]. On the same count and under the same terms, next, `c1ccc(CCCCN2CCC(c3ccccc3)CC2)cc1`: 16%; `CC[C@@H]1CN2CC[C@@H]1C[C@H]2[C@H](O)c1ccnc2ccc(OC)cc12`: 9.73%. As for `C1CC[C@H]([C@@]23C[C@H](C[C@H]4CCCN[C@H]42)[C@@H]2CCCCN2C3)NC1`, the “activity, negative = inhibition” value was -7.87%. Still for that read-out and setting: next, `CCC(C)C(=O)O[C@@H]1C[C@@]2(C)C(c3ccoc3)OC(=O)CC23OC2(C)O[C@@]14[C@@]1(C)C(CC(=O)OC)C5(C)CC1(O)C(O)(C5OC(=O)C1(C)OC1C)C(OC(C)=O)[C@@]34O2` (some centres not stated): -14.6%. Consider `C[C@]12O[C@H](C[C@@]1(O)C(=O)O)n1c3ccccc3c3c4c(c5c6ccccc6n2c5c31)CNC4=O`, for which the “activity, negative = inhibition” value was -2.92%. The same measure, in the same setting: next, `c1ccc(N2CC[C@@]3(CCCNC3)C2)nc1`: -11.8%; `C[C@H]1C/C=C/[C@@H]2[C@@H]3O[C@]3(C)[C@@H](C)[C@H]3[C@H](Cc4ccccc4)NC(=O)[C@]32OC(=O)O/C=C/[C@](C)(O)C1=O`: 2.16%. As for `CN1CCN(C(=O)O[C@@H]2c3nccnc3C(=O)N2c2ccc(Cl)cn2)CC1`, the “activity, negative = inhibition” value was -7.9%. As for `c1ccc2sc(SNC3CCCCC3)nc2c1`, the “activity, negative = inhibition” value was 2.39%. Turning to `CC[N+](C)(CC)CCC[n+]1c(-c2ccccc2)c2cc(N)ccc2c2ccc(N)cc21`, the Potency is 2.51 µM (active).

With `O=C1CCc2cccc3c2N1CC3`, the “activity, negative = inhibition” value is -7.75%. Same read-out and setting: the result for `COC1=C[C@]23CCCN2CCc2cc4c(cc2[C@@H]3[C@@H]1O)OCO4` reads -7.05%; that for `O=C(N/N=C/c1ccc([N+](=O)[O-])o1)c1cc([N+](=O)[O-])cc([N+](=O)[O-])c1O`, -5.16%. Take `COc1ccccc1-c1[se]c2ccccc2c1I`: the “activity, negative = inhibition” value is -3.29%. Still for that read-out and setting: the result for `CN[C@@H]1C[C@H]2O[C@@](C)([C@@H]1OC)n1c3ccccc3c3c4c(c5c6ccccc6n2c5c31)C(=O)NC4` reads -1.08% [at 10 µM]; that for `CCN(CC)c1nc(C)cc(OP(=S)(OC)OC)n1`, -2.31%; that for `COC(=O)c1ccc2[se]c(CC3CCCCC3)c(I)c2c1`, 1.9%.

Consider `ClC(Cl)=C(Cl)C(Cl)=C(Cl)Cl`, for which the “activity, negative = inhibition” value was 2.07%.

With `BrC1C(Br)C(Br)C(Br)C(Br)C1Br` (configuration not stated), the Potency was 7.94 µM (active). For the compound `N#CCCCl`, the Potency result was “inactive”. With `COc1ccc(C2Oc3c(I)c(OC)cc(OC)c3CC2O)cc1OC` (configuration not stated), the “activity, negative = inhibition” value was 7.75%. On to `Cc1nc2ccccn2c1P(=S)(N1CCCCC1)N1CCCCC1`, for which the Potency was 11.2 µM (active). For `O=C1NC(=O)N(c2ccccc2)C(=O)/C1=C/c1ccc([N+](=O)[O-])s1`, the “activity, negative = inhibition” value is 6.23%. Take `C[C@@H]1C[C@@H]2O[C@H]2/C=C\C=C\C(=O)Cc2c(Cl)c(O)cc(O)c2C(=O)O1`: the Potency was 12.6 µM (active). In the case of `CCCCCn1c(=O)c(C(=O)NCc2ccccn2)c(O)c2ccccc21`, the Potency was 17.8 µM (active). For `C[C@@H]1C[C@H]2CC[C@H](O2)[C@H](C)C(=O)O[C@@H](C)C[C@@H]2CC[C@@H](O2)[C@@H](C)C(=O)O[C@H](C)C[C@H]2CC[C@H](O2)[C@H](C)C(=O)O[C@@H](C)C[C@@H]2CC[C@@H](O2)[C@@H](C)C(=O)O1`, the Potency was 1 µM (active). Take `CCCCCn1c(=O)c(C(=O)Nc2c(C)n(C)n(-c3ccccc3)c2=O)c(O)c2ccccc21`: the “activity, negative = inhibition” value was -11.3%.

On to `CC(C)(C)C(O)(CCc1ccc(Cl)cc1)Cn1cncn1` (configuration not stated), for which the “activity, negative = inhibition” value was -6.68%. On the same count and under the same terms, the result for `c1csc(CN2CCCC3(CCNCC3)C2)n1` reads 5.75%; that for `Clc1ccccc1`, -4.14%.
